Experimental data taken from PubChem BioAssay.
Calls of active or inactive are those of the source.

Experiments:
[1] = small molecules captured by biotinylated probe aFSTL3 – biochemical, small-molecule microarray, fluorescence 635/667, stem cell growth factor project, primary screen (AID 1064); settings: higher = more signal;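 further: measures binding of the biotinylated anti-FSTL3 antibody to printed compounds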
[2] = binders from COS7 lysate, DM2A8 probe, primary screen, torsin A project, cell lysate, small-molecule microarray, fluorescence 635/667 (AID 1065); settings: higher = more signal, COS7 lysate expressing mutant human TOR1A
[3] = small molecules captured by biotinylated probe aFGF2 – biochemical, small-molecule microarray, fluorescence 635/667, stem cell growth factor project, primary screen (AID 1067); settings: higher = more signal;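 further: measures binding of biotinylated aFGF2 protein to printed compounds on slides; z-score merges feature fluorescence and signal-to-noise across triplicate slides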
[4] = small molecules captured by biotinylated probe aFGF10 – biochemical, small-molecule microarray, fluorescence 635/667, stem cell growth factor project, primary screen (AID 1071); settings: higher = more signal;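 further: score merges 667 nm spot intensity and signal to noise from triplicate slides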
[5] = biological target: Neurogenic locus notch homolog protein 2 (Homo sapiens) (UniProt Q04721); assay: small molecules binding Notch2 protein – biochemical, small-molecule microarray, 635 nm fluorescence, stem cell growth factors, primary screen (AID 1073); settings: higher = more signal
[6] = biological target: Pro-neuregulin-1, membrane-bound isoform (Homo sapiens) (UniProt Q02297); assay: small molecules binding neuregulin-1 protein – biochemical, small-molecule microarray, fluorescence 635/667, psychiatric disease protein project, primary screen (AID 1075); settings: NRG1 binding, 635 nm fluorescence, higher = more signal;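 further: score combines 667 nm spot fluorescence with signal to noise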
[7] = system: Neuregulin-1 EGF-like domain; assay: small molecules binding NRG1 EGF domain – biochemical, small-molecule microarray, 635 nm fluorescence, primary screen (AID 1081); settings: higher = more signal;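 further: binding of the protein to compounds printed on small-molecule microarray slides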
[8] = FRG1 expression reporter modulators in myotubes – cell-based, C2C12 myotubes, firefly/Renilla luciferase, luminescence, FRG1 inhibition for FSHD, primary screen (AID 1084); settings: FRG1 promoter luciferase, higher = more signal, called active from +8 up or from −8 down
[9] = small molecules captured by biotinylated probe aFST – biochemical, small-molecule microarray, fluorescence 635/667, stem cell growth factor project, primary screen (AID 1086); settings: higher = more signal;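 further: score merges 667 nm fluorescence with signal-to-noise of each printed compound spot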
[10] = binders of probe aHhip on microarray, primary screen, stem cell growth factor project, biochemical, small-molecule microarray, fluorescence 635/667 (AID 1087); settings: higher = more signal;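 further: score merges spot fluorescence at 667nm with spot signal to noise ratio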
[11] = system: PRMT1 (protein arginine N-methyltransferase 1); assay: small molecules binding arginine methyltransferase PRMT1 – biochemical, small-molecule microarray, 635 nm fluorescence, primary screen (AID 1088); settings: higher = more signal;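 further: binding of Prmt1 protein to compounds spotted on small-molecule microarray slides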
[12] = growth effects on S. cerevisiae YJM789 – YJM789 clinical isolate, OD600, 24 h, basal, primary screen (AID 1089); settings: higher = more signal, called active from +8 up or from −8 down;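 further: growth of clinical yeast isolate S. cerevisiae YJM 789 seeded 1000 cells per well; test concentration not given here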
[13] = S. pombe growth modifiers, basal conditions – strain 972, OD600, 24 h, no modulator, primary screen (AID 1090);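 further: basal condition with compound alone and no growth modifier present; test concentration not given here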; settings: S. pombe 972 growth, higher = more signal, called active from +8 up or from −8 down
[14] = budding yeast growth modifiers under rapamycin – strain BY4716, OD600, 96 h, primary screen (AID 1091); further: test concentration not given here; settings: S. cerevisiae BY4716 + rapamycin, higher = more signal, called active from +8 up or from −8 down
[15] = biological target: Torsin-1A-interacting protein 2 (Homo sapiens) (UniProt Q8NFQ8); assay: small molecules binding lysate-expressed LULL1 – cell lysate, human LULL1 lysate, 635/667 nm fluorescence, primary screen (AID 1092); settings: small-molecule microarray, hLULL1 lysate binding, 635 nm fluorescence; higher = more signal;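 further: probe is lysate of COS7 cells overexpressing human LULL1; score merges per-feature 667 nm fluorescence with signal-to-noise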
[16] = optical density change of DRC41 E. coli – strain DRC41, OD650, 24 h, E. coli filamentation project, primary screen (AID 1093);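 further: MC1000 strain lacking acrAB efflux and sulA so SOS filamentation is blocked; test concentration not given here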; settings: E. coli DRC41 growth, higher = more signal, called active from +8 up or from −8 down
[17] = probe aLefty2 binding to arrayed compounds – biochemical, biotinylated probe, 635/667 nm fluorescence, primary screen (AID 1094); settings: small-molecule microarray, higher = more signal;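 further: score merges spot fluorescence near 667 nm with spot signal-to-noise ratio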
[18] = system: Noggin (protein binding on small-molecule microarray); assay: small molecules binding Noggin protein – biochemical, 635/667 nm fluorescence, primary screen (AID 1095); settings: 635 nm fluorescence, higher = more signal;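 further: score merges 667 nm feature fluorescence with signal to noise over triplicate slides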
[19] = biological target: Neurogenic locus notch homolog protein 3 (Homo sapiens) (UniProt Q9UM47); assay: small molecules binding NOTCH3 protein – biochemical, 635/667 nm fluorescence, primary screen (AID 1096); settings: small-molecule microarray, 635 nm fluorescence, higher = more signal
[20] = probe aEGFR binding to arrayed compounds – biochemical, biotinylated probe, 635/667 nm fluorescence, primary screen (AID 1097); settings: small-molecule microarray, higher = more signal;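 further: probe is a biotinylated anti-EGFR antibody binding compounds printed on slides; score combines fluorescence near 667 nm and signal to noise of each spot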

Torsin-1A-interacting protein 2 (Homo sapiens), sequence (Q8NFQ8 whole entry, looked up): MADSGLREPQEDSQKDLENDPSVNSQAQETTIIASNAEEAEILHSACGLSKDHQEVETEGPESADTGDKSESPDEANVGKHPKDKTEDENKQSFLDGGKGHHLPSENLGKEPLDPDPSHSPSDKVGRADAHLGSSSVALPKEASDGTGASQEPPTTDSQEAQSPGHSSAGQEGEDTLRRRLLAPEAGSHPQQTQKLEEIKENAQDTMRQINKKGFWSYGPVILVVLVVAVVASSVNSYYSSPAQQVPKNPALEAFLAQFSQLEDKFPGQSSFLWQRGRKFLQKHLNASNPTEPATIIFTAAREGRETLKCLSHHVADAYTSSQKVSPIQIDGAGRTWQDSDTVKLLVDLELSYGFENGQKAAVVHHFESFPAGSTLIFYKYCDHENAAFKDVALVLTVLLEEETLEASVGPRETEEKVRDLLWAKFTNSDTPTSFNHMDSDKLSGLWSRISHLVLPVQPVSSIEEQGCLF
Pro-neuregulin-1, membrane-bound isoform (Homo sapiens), sequence (Q02297 whole entry, looked up, the tested form may be a part, canonical isoform): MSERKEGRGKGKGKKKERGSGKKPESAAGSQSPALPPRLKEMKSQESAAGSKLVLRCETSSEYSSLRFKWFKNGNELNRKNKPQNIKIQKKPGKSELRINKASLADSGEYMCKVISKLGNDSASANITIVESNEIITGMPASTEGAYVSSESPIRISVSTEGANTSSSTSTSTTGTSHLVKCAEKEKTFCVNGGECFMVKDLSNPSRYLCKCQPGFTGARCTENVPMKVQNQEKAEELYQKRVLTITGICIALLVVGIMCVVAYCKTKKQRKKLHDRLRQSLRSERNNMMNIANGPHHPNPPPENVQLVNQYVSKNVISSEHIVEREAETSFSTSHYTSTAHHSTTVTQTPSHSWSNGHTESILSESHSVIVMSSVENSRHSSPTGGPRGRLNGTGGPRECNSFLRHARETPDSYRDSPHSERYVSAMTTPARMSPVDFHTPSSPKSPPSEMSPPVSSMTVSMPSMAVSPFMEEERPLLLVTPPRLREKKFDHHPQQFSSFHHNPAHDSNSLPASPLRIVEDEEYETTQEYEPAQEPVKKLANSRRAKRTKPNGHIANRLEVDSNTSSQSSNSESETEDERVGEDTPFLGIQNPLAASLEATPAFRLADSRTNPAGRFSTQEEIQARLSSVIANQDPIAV
Neurogenic locus notch homolog protein 3 (Homo sapiens), sequence (Q9UM47 whole entry, looked up): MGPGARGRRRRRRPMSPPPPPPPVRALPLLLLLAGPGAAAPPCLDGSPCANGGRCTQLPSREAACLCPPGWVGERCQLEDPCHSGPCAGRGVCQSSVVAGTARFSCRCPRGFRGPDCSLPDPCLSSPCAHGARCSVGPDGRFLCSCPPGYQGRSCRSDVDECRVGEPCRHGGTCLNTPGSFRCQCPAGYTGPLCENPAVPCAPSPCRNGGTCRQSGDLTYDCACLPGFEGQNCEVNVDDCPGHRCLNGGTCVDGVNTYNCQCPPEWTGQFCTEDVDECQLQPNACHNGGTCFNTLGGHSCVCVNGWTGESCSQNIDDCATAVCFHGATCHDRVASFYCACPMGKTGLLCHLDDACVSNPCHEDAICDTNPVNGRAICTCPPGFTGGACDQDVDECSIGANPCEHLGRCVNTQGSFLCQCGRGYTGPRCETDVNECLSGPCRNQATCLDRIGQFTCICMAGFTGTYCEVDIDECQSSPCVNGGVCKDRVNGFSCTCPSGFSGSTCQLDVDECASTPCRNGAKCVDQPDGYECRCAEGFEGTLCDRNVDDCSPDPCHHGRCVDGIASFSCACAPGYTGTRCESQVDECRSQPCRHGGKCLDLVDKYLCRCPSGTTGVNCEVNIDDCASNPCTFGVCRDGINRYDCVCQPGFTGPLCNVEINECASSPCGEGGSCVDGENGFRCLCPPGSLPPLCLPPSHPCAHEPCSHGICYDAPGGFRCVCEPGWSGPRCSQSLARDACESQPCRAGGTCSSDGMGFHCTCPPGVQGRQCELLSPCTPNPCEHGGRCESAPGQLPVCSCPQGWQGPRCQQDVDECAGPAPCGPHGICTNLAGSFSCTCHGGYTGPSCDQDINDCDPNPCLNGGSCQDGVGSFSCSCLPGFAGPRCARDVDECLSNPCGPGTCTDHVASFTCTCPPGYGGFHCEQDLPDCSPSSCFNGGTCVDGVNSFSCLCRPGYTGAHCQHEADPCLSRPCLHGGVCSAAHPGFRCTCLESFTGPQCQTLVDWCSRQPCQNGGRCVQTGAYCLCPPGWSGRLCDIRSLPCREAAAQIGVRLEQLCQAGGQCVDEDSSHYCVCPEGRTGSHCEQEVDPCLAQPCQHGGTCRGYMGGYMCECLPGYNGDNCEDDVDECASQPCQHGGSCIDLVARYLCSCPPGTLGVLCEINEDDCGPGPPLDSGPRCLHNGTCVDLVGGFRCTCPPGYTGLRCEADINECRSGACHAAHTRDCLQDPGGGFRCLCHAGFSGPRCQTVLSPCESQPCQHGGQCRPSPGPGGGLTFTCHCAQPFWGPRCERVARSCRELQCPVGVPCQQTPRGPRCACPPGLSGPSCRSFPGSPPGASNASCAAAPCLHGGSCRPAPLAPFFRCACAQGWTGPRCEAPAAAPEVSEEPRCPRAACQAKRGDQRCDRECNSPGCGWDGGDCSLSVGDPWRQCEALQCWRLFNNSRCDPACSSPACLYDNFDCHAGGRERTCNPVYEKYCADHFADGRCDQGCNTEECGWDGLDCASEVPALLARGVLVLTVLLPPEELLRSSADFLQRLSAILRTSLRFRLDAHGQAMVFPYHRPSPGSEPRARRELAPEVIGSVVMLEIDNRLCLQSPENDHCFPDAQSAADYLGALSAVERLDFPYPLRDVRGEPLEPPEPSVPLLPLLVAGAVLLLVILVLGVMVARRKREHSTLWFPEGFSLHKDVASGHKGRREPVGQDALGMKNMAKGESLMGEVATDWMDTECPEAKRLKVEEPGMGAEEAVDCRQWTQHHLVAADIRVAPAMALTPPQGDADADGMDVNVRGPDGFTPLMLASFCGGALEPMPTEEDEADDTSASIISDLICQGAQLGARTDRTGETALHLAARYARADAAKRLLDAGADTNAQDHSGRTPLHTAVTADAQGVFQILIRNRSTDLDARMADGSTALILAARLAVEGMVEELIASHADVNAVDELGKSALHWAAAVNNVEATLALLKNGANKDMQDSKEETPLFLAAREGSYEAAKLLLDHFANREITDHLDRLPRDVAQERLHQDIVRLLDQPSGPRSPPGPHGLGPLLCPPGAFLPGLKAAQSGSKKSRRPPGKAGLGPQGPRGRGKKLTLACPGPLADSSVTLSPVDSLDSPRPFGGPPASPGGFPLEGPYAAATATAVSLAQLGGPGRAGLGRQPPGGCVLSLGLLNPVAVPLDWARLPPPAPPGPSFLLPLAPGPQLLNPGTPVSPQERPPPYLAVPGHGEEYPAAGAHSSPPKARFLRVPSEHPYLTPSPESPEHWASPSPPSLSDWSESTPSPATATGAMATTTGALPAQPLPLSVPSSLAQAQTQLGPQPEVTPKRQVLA

Row | Structure (SMILES) | composite z-score [1] | composite z-score [2] | composite z-score [3] | composite z-score [4] | composite z-score [5] | composite z-score [6] | composite z-score [7] | z-score [8] | composite z-score [9] | composite z-score [10] | composite z-score [11] | z-score [12] | z-score [13] | z-score [14] | composite z-score [15] | z-score [16] | composite z-score [17] | composite z-score [18] | composite z-score [19] | composite z-score [20]
1 | COc1ccc(CCNC(=O)[C@@]2(C)c3ccccc3C(=O)N(Cc3cc(F)cc(C(F)(F)F)c3)[C@H]2c2ccc(CO)cc2)cc1 | 0.498 | -0.518 | 0.0046 | -0.23 | 0.146 | 0.499 | 0.969 | -3.42 (inactive) | -0.247 | 0.156 | 0.117 | -0.143 (inactive) | -0.995 (inactive) | 0.882 (inactive) | 2.3 | 0.449 (inactive) | -0.0112 | -0.969 | -0.42 | -0.0549
2 | COc1ccc(C(O)C2C=CC3C(=O)N(c4ccccc4)C(=O)C3N2Nc2ccc(C(C)C)cc2)cc1OCc1ccccc1 (stereo not given) | 0.838 | 0.369 | 0.227 | 1.08 | 1.61 | 1.26 | 1.1 | -1.44 (inactive) | 1.62 | -0.168 | 1.61 | 0.345 (inactive) | 0.309 (inactive) | -0.707 (inactive) | 2.97 | -3.72 (inactive) | 0.308 | 0.112 | 1.03 | 0.339
3 | C=CCOC(=O)[C@H]1[C@@H]2C(=O)O[C@@H](c3ccccc3)[C@@H](c3ccccc3)N2[C@@H](c2ccc(OCCOC(=O)[C@@H]3C[C@@H]4C(=O)N5CCC[C@H]5C(=O)N4[C@@H]3c3cccc(OCCO)c3)cc2)[C@]12C(=O)Nc1ccccc12 | 0.0458 | 0.629 | 0.0584 | 0.808 | 0.761 | 1.26 | 1.31 | 0.999 (inactive) | 0.356 | 0.382 | 1.53 | 1.06 (inactive) | 0.983 (inactive) | 2.72 (inactive) | 2.64 | 0.0706 (inactive) | 0.108 | 0.98 | 1.13 | 0.0617
4 | CCCCCN1CC=CC23O[C@@H]4/C=C\CCCOC(=O)C4[C@H]2C(=O)N(CCCO)[C@@H]3C1=O (stereo not given in full) | -0.181 | 1.14 | -0.156 | 0.116 | -0.573 | 0.753 | 1.47 | -0.16 (inactive) | -0.533 | -0.11 | 0.83 | -1.03 (inactive) | -0.81 (inactive) | -1.67 (inactive) | 3.58 | 2.35 (inactive) | -0.135 | -0.103 | 0.165 | -0.186
5 | CCCC[C@@H]1C[C@H]1[C@@H](NC(=O)c1ccco1)c1ccc(C(=O)OC)cc1 | 0.238 | -0.0736 | -0.124 | 0.286 | -0.253 | 0.0609 | -0.216 | -0.0679 (inactive) | 0.285 | 0.379 | 0.488 | -0.152 (inactive) | -1.61 (inactive) | 0.06 (inactive) | 1.93 | -1.53 (inactive) | 0.0258 | -1.2 | -0.64 | -0.171
6 | [N-]=[N+]=NCc1ccccc1[C@@H]1OC(c2ccc(OCCCO)cc2)=N[C@]1(CCS(=O)(=O)c1ccccc1)C(=O)NCCN1CCOCC1 | 0.21 | 0.631 | 0.269 | 0.918 | 1.65 | 1.99 | 1.31 | 1.97 (inactive) | 1.87 | 0.156 | 1.53 | 0.36 (inactive) | 0.517 (inactive) | 0.766 (inactive) | 3.37 | 0.283 (inactive) | 0.0542 | 1.78 | 1.04 | 0.208
7 | O=C1C2C=CC(C(O)c3ccc(F)cc3)N(Nc3ccccc3F)C2C(=O)N1c1ccccc1 (stereo not given) | 0.185 | -0.333 | 0.124 | 0.439 | 1.16 | 1.99 | 1.23 | -1.43 (inactive) | 0.886 | 0.21 | 0.778 | 0.105 (inactive) | -0.268 (inactive) | 0.0787 (inactive) | 3.48 | -0.42 (inactive) | 0.0224 | -0.503 | 1.13 | -0.0549
8 | COc1cc2c(cc1O)C=[N+](Cc1cccc(OC(F)(F)F)c1)CC2 | -0.193 | 0.137 | -0.106 | -0.0214 | 0.457 | 0.529 | 0.544 | -0.886 (inactive) | -0.0596 | -0.374 | 0.224 | -1.65 (inactive) | -3.24 (inactive) | -1.98 (inactive) | 0.319 | -1.31 (inactive) | -0.103 | -0.0304 | -0.0987 | -0.171
9 | CCOC(=O)C[C@H]1[C@H](OC(=O)Cc2ccc3c(c2)OCO3)[C@@H](NC(=O)c2ccc(-c3ccccc3)cc2)c2cc(OCCCO)ccc2N1C(=O)c1ccc2ccccc2n1 | -0.472 | 0.783 | -0.131 | 0.228 | 0.399 | 0.281 | 0.167 | -4.52 (inactive) | 0.0972 | -0.236 | 0.0972 | -1.84 (inactive) | -2.89 (inactive) | -1.13 (inactive) | 0.417 | 1.63 (inactive) | -0.168 | 0.0955 | 0.257 | -0.0661
